One test deals with Albumin (Bos taurus) (UniProt P02769). Nature of the test: compounds binding labelled BSA control protein – biochemical, small-molecule microarray, Alexa647 label, 635/667 nm fluorescence, artefact control for SMM control protein annotation, profiling panel (AID 1118).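 Further: score merges 667 nm emission intensity and signal-to-noise per printed compound spot.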 The note with it: BSA-A647 binding, fluorescence 635 nm, higher = more signal.
Test [1] can be described thus: probe aXIP binding to arrayed compounds – biochemical, NeuroSMM set, 635/667 nm fluorescence, primary screen (AID 1119).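 Further: probe is the protein aXip251-270 applied at 1 µg/mL to compound-printed slides; binding of probe to printed compounds measured as 667 nm fluorescence plus signal to noise.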 The settings on record: small-molecule microarray, higher = more signal, called active from +8 up or from −8 down.
The nature of test [2]: probe aNOTCH3 binding on compound microarray – biochemical, small-molecule microarray, 635/667 nm fluorescence, primary screen (AID 1120).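 Further: probe is a biotin-tagged antibody raised against NOTCH3 rather than NOTCH3 protein; score merges spot fluorescence near 667 nm with spot signal to noise.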 The settings on record: higher = more signal.
A short description of test [3]: probe aNOTCH2 binding on compound microarray – biochemical, small-molecule microarray, 635/667 nm fluorescence, primary screen (AID 1121).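 Further: score merges feature fluorescence read at 667 nm with its signal to noise.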 The settings on record: higher = more signal.
For test [4], the target named is Carbonic anhydrase 2 (Homo sapiens) (UniProt P00918). Nature of the test: compounds binding carbonic anhydrase 2 – biochemical, small-molecule microarray, Alexa647-labelled CAII, profiling panel (AID 1122). The settings on record: CAII-A647 binding fluorescence, higher = more signal.
Test [5] is described as follows: COS7 lysate on small-molecule microarray, probe aHis, 635 nm (AID 1123).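 Further: z-score combines 667nm fluorescence intensity with signal-to-noise per printed compound spot.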 The note with it: COS7 cell lysate, fluorescence, higher = more signal.
A short description of test [6]: probe aLAP1 signal on lysate-treated microarray – cell lysate, small-molecule microarray, COS7 lysate, primary screen (AID 1124).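 Further: lysate comes from COS7 cells expressing LAP1 and is applied at 0.3 µg/mL; score merges spot fluorescence near 667 nm with signal-to-noise over triplicate slides.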 The note with it: probe aLAP1, fluorescence, higher = more signal.
The next test relates to Sam68 (KHDRBS1). Nature of the test: compounds binding KHDRBS1 protein – biochemical, small-molecule microarray, 635 nm fluorescence, primary screen (AID 1125).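 Further: score merges 667 nm channel intensity with signal to noise over triplicate slides.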 The note with it: higher = more signal.
Test [7] relates to Chordin-like protein 2 (CHRDL2). Description: compounds binding chordin-like 2 – biochemical, small-molecule microarray, 635 nm fluorescence, primary screen (AID 1126).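 Further: printed compound slides probed with Chrdl2 protein at 4 µg/mL for 1 h at 4 C; score merges 667 nm emission intensity with signal to noise over three replicate slides.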 The note with it: fluorescence 635 nm, higher = more signal.
Test [8] has as its target Concanavalin-A (Canavalia ensiformis) (UniProt P02866). Nature of the test: compounds binding concanavalin A lectin – biochemical, small-molecule microarray, Alexa647 label, 635 nm, artefact control for SMM control protein annotation, primary screen (AID 1127).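 Further: z combines 667 nm emission intensity with signal-to-noise across three replicate slides.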 The note with it: ConA-A647 binding fluorescence, higher = more signal.
Test [9] in a line: compounds binding Alexa647 anti-His antibody – biochemical, small-molecule microarray, 635 nm fluorescence, artefact control for SMM control protein annotation, primary screen (AID 1128).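 Further: score merges feature fluorescence with signal-to-noise for each printed compound spot.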 The settings on record: higher = more signal.
In test [10] the test system is Human papillomavirus type 1a E7 protein (residues 1-88). Nature of the test: HPV1a E7 small-molecule binders, primary screen, biochemical, small-molecule microarray, residues 1-88, 635 nm (AID 1129). The settings on record: small-molecule microarray binding, fluorescence 635 nm; higher = more signal.
For test [11], the target named is Focal adhesion kinase 1 (Homo sapiens) (UniProt Q05397). Description: PTK2 protein binding on printed compound slides – biochemical, small-molecule microarray, 635/667 nm fluorescence, BSA, DTT, primary screen (AID 1130).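 Further: composite of spot emission at 667 nm and signal to noise over triplicate slides.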 The settings on record: 635 nm fluorescence, higher = more signal.
Focal adhesion kinase 1 (Homo sapiens), sequence (Q05397 whole entry, looked up): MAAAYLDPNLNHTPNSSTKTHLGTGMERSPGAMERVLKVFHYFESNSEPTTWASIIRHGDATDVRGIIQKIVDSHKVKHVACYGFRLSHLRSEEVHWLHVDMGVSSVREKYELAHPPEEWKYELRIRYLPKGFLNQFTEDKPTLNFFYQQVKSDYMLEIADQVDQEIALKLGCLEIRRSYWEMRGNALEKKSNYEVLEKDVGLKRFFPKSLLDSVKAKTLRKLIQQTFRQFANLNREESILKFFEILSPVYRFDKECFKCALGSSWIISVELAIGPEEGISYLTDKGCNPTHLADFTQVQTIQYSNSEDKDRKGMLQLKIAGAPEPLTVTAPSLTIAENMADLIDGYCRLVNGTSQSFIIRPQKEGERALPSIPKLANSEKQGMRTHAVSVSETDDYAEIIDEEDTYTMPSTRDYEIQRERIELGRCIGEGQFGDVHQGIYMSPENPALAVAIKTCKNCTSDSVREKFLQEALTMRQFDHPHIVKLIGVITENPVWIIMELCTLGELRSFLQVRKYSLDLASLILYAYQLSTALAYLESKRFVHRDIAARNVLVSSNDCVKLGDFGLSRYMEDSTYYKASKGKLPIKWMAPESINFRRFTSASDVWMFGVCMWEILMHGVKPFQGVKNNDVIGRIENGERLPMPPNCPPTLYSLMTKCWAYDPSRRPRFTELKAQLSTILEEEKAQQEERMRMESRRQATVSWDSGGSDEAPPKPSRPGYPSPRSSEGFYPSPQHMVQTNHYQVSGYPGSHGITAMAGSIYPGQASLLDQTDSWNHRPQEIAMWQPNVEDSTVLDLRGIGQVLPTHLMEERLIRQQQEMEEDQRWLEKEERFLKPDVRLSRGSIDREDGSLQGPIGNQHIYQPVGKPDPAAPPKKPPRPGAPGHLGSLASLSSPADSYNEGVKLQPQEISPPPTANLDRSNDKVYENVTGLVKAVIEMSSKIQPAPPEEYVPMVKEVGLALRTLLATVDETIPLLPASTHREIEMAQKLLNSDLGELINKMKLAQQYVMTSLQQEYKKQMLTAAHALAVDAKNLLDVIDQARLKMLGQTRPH
Test [12] concerns Fibrinogen (Alexa647-labelled). Nature of the test: Alexa647-fibrinogen binding to printed small molecules – biochemical, small-molecule microarray, 635/667 nm fluorescence, artefact control for SMM control-protein annotation, profiling panel (AID 1131).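 Further: z-score merges 667 nm fluorescence with per-spot signal-to-noise over triplicate slides.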 The note with it: fibrinogen-A647 binding fluorescence, higher = more signal.
Test [13] addresses Follistatin (Homo sapiens) (UniProt P19883). Description: FST protein binding to printed compounds – biochemical, small-molecule microarray, 635/667 nm fluorescence, primary screen (AID 1132). The settings on record: 635 nm fluorescence, higher = more signal.
Test [14] deals with Fibroblast growth factor 2 (Homo sapiens) (UniProt P09038). Description: basic fibroblast growth factor binding to printed compounds – biochemical, small-molecule microarray, 635/667 nm fluorescence, primary screen (AID 1133). The settings on record: FGF2, fluorescence 635/667, higher = more signal.
Fibroblast growth factor 2 (Homo sapiens), sequence (P09038 whole entry, looked up): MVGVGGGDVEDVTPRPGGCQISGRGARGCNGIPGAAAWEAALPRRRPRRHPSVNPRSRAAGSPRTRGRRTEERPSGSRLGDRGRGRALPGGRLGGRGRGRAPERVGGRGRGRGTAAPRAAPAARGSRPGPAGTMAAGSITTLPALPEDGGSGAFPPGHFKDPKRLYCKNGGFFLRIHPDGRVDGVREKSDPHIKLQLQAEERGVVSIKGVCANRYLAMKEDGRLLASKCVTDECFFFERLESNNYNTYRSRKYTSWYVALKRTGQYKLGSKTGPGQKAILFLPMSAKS
A short description of test [15]: JC-1 mitochondrial potential readout, lung cancer cells – cell-based, A549, JC-1 fluorescence, basal, 24 h, 100 nL, profiling panel (AID 1138).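 Further: A549 lung adenocarcinoma cells under basal conditions with no added stimulus; test concentration not given here.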 The settings on record: higher = more signal.
The test system of the next test is Lefty1. Nature of the test: Lefty1 protein binding to printed compounds – biochemical, small-molecule microarray, 635/667 nm fluorescence, primary screen (AID 1139). The note with it: fluorescence 635/667, higher = more signal.
In test [16] the test system is wheat germ agglutinin (Triticum aestivum), Alexa647-labelled. Nature of the test: Alexa647-WGA lectin binding to printed small molecules – biochemical, small-molecule microarray, 635/667 nm fluorescence, artefact control for SMM control-protein annotation, profiling panel (AID 1140).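 Further: score merges 667 nm feature emission with signal to noise over triplicate slides.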 The note with it: WGA-A647 binding, 635 nm fluorescence, higher = more signal.
Test [17] deals with Luciferin 4-monooxygenase (Photinus pyralis) (UniProt P08659). Nature of the test: inhibition of purified Photinus pyralis luciferase – biochemical, luminescence, purified enzyme, 2006 set, primary screen (AID 1141).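 Further: cell-free assay with purified firefly luciferase at 100 ng per well in PBS; test concentration not given here.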 The note with it: purified firefly luciferase, SteadyGlo luminescence, 30 min; higher = more signal, called active from +8 up or from −8 down.
Luciferin 4-monooxygenase (Photinus pyralis), sequence (P08659 whole entry, looked up): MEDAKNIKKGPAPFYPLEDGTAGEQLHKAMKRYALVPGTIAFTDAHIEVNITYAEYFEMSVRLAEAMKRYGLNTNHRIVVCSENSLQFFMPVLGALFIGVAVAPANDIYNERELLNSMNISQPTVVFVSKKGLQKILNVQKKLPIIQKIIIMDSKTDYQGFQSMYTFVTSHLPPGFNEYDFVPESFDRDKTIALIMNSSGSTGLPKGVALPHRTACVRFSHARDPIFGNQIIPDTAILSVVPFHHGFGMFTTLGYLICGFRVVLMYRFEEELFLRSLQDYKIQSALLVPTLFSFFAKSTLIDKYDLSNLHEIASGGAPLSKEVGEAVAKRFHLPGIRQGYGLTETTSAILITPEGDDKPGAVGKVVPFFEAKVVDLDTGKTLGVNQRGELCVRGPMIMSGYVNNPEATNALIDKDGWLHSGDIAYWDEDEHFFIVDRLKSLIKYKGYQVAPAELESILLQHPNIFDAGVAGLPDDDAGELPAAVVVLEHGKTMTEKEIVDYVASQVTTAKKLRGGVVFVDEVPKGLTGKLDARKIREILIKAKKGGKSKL

The source made the active and inactive calls.

Concanavalin-A (Canavalia ensiformis), sequence (P02866 whole entry, looked up): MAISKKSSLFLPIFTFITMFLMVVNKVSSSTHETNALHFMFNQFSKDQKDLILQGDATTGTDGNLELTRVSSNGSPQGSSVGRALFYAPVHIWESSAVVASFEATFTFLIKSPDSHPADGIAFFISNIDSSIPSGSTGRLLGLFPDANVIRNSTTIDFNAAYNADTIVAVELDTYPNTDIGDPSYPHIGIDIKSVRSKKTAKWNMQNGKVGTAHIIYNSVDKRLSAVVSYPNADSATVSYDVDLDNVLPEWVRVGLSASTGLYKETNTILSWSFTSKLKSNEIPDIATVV
Follistatin (Homo sapiens), sequence (P19883 whole entry, looked up): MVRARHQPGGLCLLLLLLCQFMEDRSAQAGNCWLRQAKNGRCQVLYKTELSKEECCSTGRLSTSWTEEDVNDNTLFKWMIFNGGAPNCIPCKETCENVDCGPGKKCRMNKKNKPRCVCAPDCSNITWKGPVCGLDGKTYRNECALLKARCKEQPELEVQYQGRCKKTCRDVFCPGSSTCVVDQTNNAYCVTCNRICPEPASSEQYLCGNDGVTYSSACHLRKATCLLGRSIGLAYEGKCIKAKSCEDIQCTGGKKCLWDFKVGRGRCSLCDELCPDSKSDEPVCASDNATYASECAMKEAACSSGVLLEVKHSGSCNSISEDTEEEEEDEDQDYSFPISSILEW
Albumin (Bos taurus), sequence (P02769 whole entry, looked up): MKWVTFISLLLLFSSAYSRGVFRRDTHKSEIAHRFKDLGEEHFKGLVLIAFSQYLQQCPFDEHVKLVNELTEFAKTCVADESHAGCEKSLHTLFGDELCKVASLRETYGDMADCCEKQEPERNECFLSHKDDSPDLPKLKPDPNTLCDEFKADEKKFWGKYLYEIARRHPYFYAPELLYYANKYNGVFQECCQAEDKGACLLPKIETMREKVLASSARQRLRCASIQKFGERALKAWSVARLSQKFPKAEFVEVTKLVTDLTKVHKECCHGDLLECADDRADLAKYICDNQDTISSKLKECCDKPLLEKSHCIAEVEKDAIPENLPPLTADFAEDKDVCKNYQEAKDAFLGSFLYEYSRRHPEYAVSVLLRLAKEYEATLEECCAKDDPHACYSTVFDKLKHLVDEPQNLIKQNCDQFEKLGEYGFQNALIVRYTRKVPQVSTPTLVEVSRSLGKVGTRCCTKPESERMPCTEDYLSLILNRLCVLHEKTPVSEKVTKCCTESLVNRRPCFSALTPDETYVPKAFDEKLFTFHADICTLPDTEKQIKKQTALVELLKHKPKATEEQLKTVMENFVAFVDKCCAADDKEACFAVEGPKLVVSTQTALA

Consider `CN(C)CCCC[C@@H]1NC(=O)[C@@H]2C[C@H](C(=O)O)[C@H](c3cccc(OCCO)c3)N2C1=O`, for which the composite z-score with Albumin (Bos taurus) was 0.0812; in [2] it was -0.0914; in test [3], -0.116; in test [4], 0.198; in test [5], 0.491; in [6], -0.0644. Also, the composite z-score in the test on Sam68 (KHDRBS1) is -0.936; in test [7], 0.217; in test [8], 0.567; in [9], 1.22; in test [10], -0.544; in test [11], -0.335. In addition, the composite z-score in test [12] is 0.438; in test [13], 0.072; in test [14], 1.17; in the test on Lefty1, -0.528; in [16], -0.138. In test [1], the composite Z-score was 0.627 (inactive). In addition, the z-score in test [15] is 0.0092; in test [17], -0.836 (inactive).
Turning to `COc1cc(NN2C(C(O)C3CCCCC3)C=CC3C(=O)N(c4ccccc4)C(=O)C32)cc(OC)c1OC` (stereo not given), the composite z-score is 1.07 with Albumin (Bos taurus); 0.0205 in test [2]; 0.0888 in test [3]; 0.712 in test [4]; 2.65 in test [5]; 0.605 in test [6]. For the same compound, the composite z-score with Sam68 (KHDRBS1) was 1.3; in [7] it was -1.5; in [8], 1.11; in test [9] it was 1.96; in [10], 1.26; in [11], 0.724. For the same compound, the composite z-score in test [12] is 0.964; in [13], 0.459; in test [14], -0.776; in the test with Lefty1 it was -0.175; in [16], 1.23. In addition, the composite Z-score in test [1] is 1.13 (inactive). In addition, the z-score is -0.0727 in [15] and -0.45 (inactive) in [17].
For `COCC(=C=CC[C@H](O)c1cccc(OCCO)c1)C[C@H](O)COCc1ccccc1`, the composite z-score was determined as 0.484 with Albumin (Bos taurus); 0.187 in [2]; 0.104 in test [3]; 0.742 in test [4]; 2.13 in test [5]; 0.66 in [6]. Besides, the composite z-score in the test on Sam68 (KHDRBS1) was 0.938; in test [7] it was -0.227; in test [8], -0.564; in test [9], 1.09; in [10], 1.11; in test [11], 1.24. Besides, the composite z-score in [12] is -0.749; in [13] it was 1.21; in [14], 1.23; in the test with Lefty1, 0.88; in test [16], -0.41. Moreover, the composite Z-score in test [1] was -0.141 (inactive). The z-score in test [15] is -0.177; in test [17], -0.496 (inactive).
In the case of `COCCOC(=O)N1C(=O)[C@@]2(c3cc(C#CCC(C(=O)OC)C(=O)OC)ccc31)[C@H](c1ccc(OCCO)cc1)N1[C@H](c3ccccc3)[C@H](c3ccccc3)OC(=O)[C@H]1[C@@H]2C(=O)Nc1nc2ccccc2s1`, the composite z-score with Albumin (Bos taurus) was -0.86; in test [2], -0.0077; in test [3] it was 0.15; in test [4], 0.405; in test [5] it was 0.221; in test [6] it was -0.157. The composite z-score was 1.31 in the test on Sam68 (KHDRBS1); 0.219 in test [7]; 1.11 in [8]; 0.572 in test [9]; 1.16 in test [10]; -0.14 in test [11]. Moreover, the composite z-score is 0.973 in [12]; 1.24 in test [13]; 0.35 in test [14]; 1.06 with Lefty1; 0.671 in [16]. Moreover, the composite Z-score in test [1] is 0.575 (inactive). Besides, the z-score is -2.17 in [15] and -1.2 (inactive) in test [17].
In the case of `CC(C)(C)OC(=O)CC[C@]12N=C(c3ccc(OCCCO)cc3)O[C@H]1c1ccccc1N(Cc1ccccc1)C2=O`, the composite z-score was 0.0468 with Albumin (Bos taurus); 0.0525 in test [2]; -0.0456 in test [3]; 0.557 in test [4]; 2.39 in [5]; 0.504 in test [6]. In addition, the composite z-score turned out to be 1.3 with Sam68 (KHDRBS1); 0.581 in test [7]; 0.995 in [8]; 1.6 in test [9]; 1.13 in [10]; 0.56 in test [11]. In addition, the composite z-score in test [12] stood at 0.758; in [13] it was 1.35; in test [14] it was 1.4; with Lefty1, 0.457; in test [16] it was 0.477. Moreover, the composite Z-score in test [1] was 2.86 (inactive). Besides, the z-score in test [15] is 3.04; in test [17], -2.2 (inactive).
For `CCCNC(=O)[C@@]1(Sc2ccc(C)cc2)CC(=O)N(C2CCCCC2)[C@@H]1c1ccc(CO)cc1I`, the composite z-score with Albumin (Bos taurus) is 0.207; in test [2], -0.147; in test [3], -0.132; in test [4], 0.439; in test [5] it was 1.47; in [6] it was 0.207. The composite z-score with Sam68 (KHDRBS1) is 0.65; in test [7], -0.501; in [8], 0.298; in test [9], 1.53; in test [10], 1.2; in test [11], 0.996. Moreover, the composite z-score is 0.146 in test [12]; -0.182 in test [13]; 0.128 in test [14]; -0.351 in the test on Lefty1; 0.73 in test [16]. The composite Z-score in test [1] is 0.73 (inactive). Besides, the figures for the z-score in [15] and in test [17] were 1.04 and -0.0779 (inactive), respectively.
Turning to `[N-]=[N+]=NCc1ccccc1[C@@H]1OC(c2ccc(OCCCO)cc2)=N[C@]1(Cc1ccccc1N=[N+]=[N-])C(=O)NCCN1CCOCC1`, the composite z-score with Albumin (Bos taurus) was 0.741; in [2], 0.202; in test [3], -0.0219; in [4], 0.828; in test [5], 2.14; in test [6], 1.01. Moreover, the composite z-score is 1.31 with Sam68 (KHDRBS1); 0.32 in [7]; 0.863 in test [8]; 1.37 in test [9]; 1.25 in test [10]; 0.535 in [11]. For the same compound, the composite z-score in test [12] is 0.983; in test [13], 1.39; in test [14], 0.893; in the test with Lefty1, 0.54; in test [16], 0.445. For the same compound, the composite Z-score in test [1] is 0.215 (inactive). The z-score in test [15] was 2.23; in test [17] it was -2.82 (inactive).
Take `Cc1cccc([C@H]2C[C@H]3C(I)=C[C@@H]2C(=O)[C@]32CO2)c1`: the composite z-score with Albumin (Bos taurus) was -0.883; in test [2] it was -0.199; in test [3] it was -0.112; in test [4] it was 0.0705; in test [5], -0.55; in [6], 0.466. For the same compound, the composite z-score was -0.5 in the test with Sam68 (KHDRBS1); 0.645 in test [7]; -0.478 in test [8]; 0.0509 in test [9]; -0.479 in test [10]; -0.446 in test [11]. Besides, the composite z-score is -0.775 in [12]; 0.573 in test [13]; 0.437 in test [14]; -0.118 in the test on Lefty1; -0.412 in test [16]. In test [1], the composite Z-score was 0.694 (inactive). The z-score in test [15] was 0.33; in test [17], -0.303 (inactive).
For the compound `O=C1O[C@H](c2ccccc2)[C@H](c2ccccc2)N2[C@H]1[C@@H](C(=O)Nc1nc3ccccc3s1)[C@]1(C(=O)Nc3ccc(C#CC4=CCCCC4)cc31)[C@H]2c1ccc(O)cc1`, the composite z-score in the test with Albumin (Bos taurus) was 0.658; in test [2] it was 0.278; in test [3] it was -0.117; in [4], 0.185; in test [5] it was 2.16; in test [6], -0.0648. The composite z-score was 1.3 in the test on Sam68 (KHDRBS1); -0.12 in test [7]; 0.973 in test [8]; 0.41 in test [9]; 1.18 in [10]; -0.145 in test [11]. Moreover, the composite z-score in test [12] was determined as 0.921; in test [13], 1.12; in [14], 0.355; with Lefty1 it was 0.844; in test [16], 0.191. In addition, the composite Z-score in test [1] is 0.156 (inactive). In addition, the z-score is -1.83 in test [15] and 0.128 (inactive) in [17].

The values are drawn from PubChem BioAssay.
